Source: the supplement of paper PMC8728848
Many of the other results were omitted from the sample, so the strongest signals are more common in it than they were.

Columns and labels:
Assay in all cases: glycan array binding signal (z-score within array); higher = stronger binding
Conditions in all cases: glycan notation: IUPAC condensed, linker removed
[1] = biological target: Fuc(a1-2)[Gal(a1-3)]Gal(b1-4)GlcNAc(b1-2)Man(a1-3)[Fuc(a1-2)[Gal(a1-3)]Gal(b1-4)GlcNAc(b1-2)Man(a1-6)]Man(b1-4)GlcNAc(b1-4)GlcNAc
In short: (§1)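 Negative Z-scores can be read as non-binding. The Z-score is calculated within each array and then averaged across arrays of one protein sequence at different concentrations or buffers and across linkers. Arrays, 3228 in all, were curated from the Consortium for Functional Glycomics database and kept only where the protein sequence was available.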

[2] = biological target: Fuc(a1-2)[Gal(a1-3)]Gal(b1-4)[Fuc(a1-3)]Glc
In short: as §1

[3] = biological target: Fuc(a1-2)[GalNAc(a1-3)]Gal(b1-4)[Fuc(a1-3)]GlcNAc(b1-3)GalNAc
In short: as §1

Fuc(a1-3)GlcNAc = biological target: Fuc(a1-3)GlcNAc
In short: as §1

[4] = biological target: Gal(b1-3)GlcNAc(b1-3)Gal(b1-4)GlcNAc(b1-6)[Gal(b1-3)GlcNAc(b1-3)]Gal(b1-4)Glc
In short: as §1

[5] = biological target: Gal(b1-4)GlcNAc(b1-2)[Gal(b1-4)GlcNAc(b1-4)]Man(a1-3)[Gal(b1-4)GlcNAc(b1-2)[Gal(b1-4)GlcNAc(b1-6)]Man(a1-6)]Man(b1-4)GlcNAc(b1-4)GlcNAc
In short: as §1

[6] = biological target: Gal(b1-4)GlcNAc(b1-3)[Gal(b1-4)GlcNAc(b1-6)]GalNAc
In short: as §1

[7] = biological target: Gal(b1-4)GlcNAc(b1-3)[GlcNAc(b1-6)]Gal(b1-4)GlcNAc
In short: as §1

GalNAc(b1-3)GalNAc = biological target: GalNAc(b1-3)GalNAc
In short: as §1

[8] = biological target: GlcNAc(a1-4)Gal(b1-4)GlcNAc(b1-3)Gal(b1-4)GlcNAc
In short: as §1

[9] = biological target: GlcNAc(b1-2)[GlcNAc(b1-4)]Man(a1-3)[GlcNAc(b1-2)Man(a1-6)]Man(b1-4)GlcNAc(b1-4)GlcNAc
In short: as §1

[10] = biological target: GlcNAc(b1-2)[GlcNAc(b1-6)]Man(a1-6)[GlcNAc(b1-2)Man(a1-3)]Man(b1-4)GlcNAc(b1-4)GlcNAc
In short: as §1

GlcNAc(b1-4)GlcNAc = biological target: GlcNAc(b1-4)GlcNAc
In short: as §1

[11] = biological target: GlcNAc(b1-4)GlcNAc(b1-4)GlcNAc(b1-4)GlcNAc(b1-4)GlcNAc(b1-4)GlcNAc
In short: as §1

[12] = biological target: GlcNAc(b1-6)Gal(b1-4)GlcNAc
In short: as §1

[13] = biological target: GlcNAc6S(b1-3)Gal(b1-4)GlcNAc
In short: as §1

Kdn(a2-3)Gal(b1-4)Glc = biological target: Kdn(a2-3)Gal(b1-4)Glc
In short: as §1

[14] = biological target: Man(a1-2)Man(a1-2)Man(a1-3)Man
In short: as §1

[15] = biological target: Man(a1-2)Man(a1-2)Man(a1-6)[Man(a1-3)]Man
In short: as §1

[16] = biological target: Man(a1-2)Man(a1-3)[Man(a1-2)Man(a1-6)]Man(a1-6)[Man(a1-2)Man(a1-2)Man(a1-3)]Man
In short: as §1

[17] = biological target: Man(a1-2)Man(a1-3)[Man(a1-2)Man(a1-6)]Man(a1-6)[Man(a1-2)Man(a1-2)Man(a1-3)]Man(b1-4)GlcNAc(b1-4)GlcNAc
In short: as §1

[18] = biological target: Man(a1-2)Man(a1-3)[Man(a1-6)]Man(a1-6)[Man(a1-2)Man(a1-3)]Man(b1-4)GlcNAc(b1-4)GlcNAc
In short: as §1

[19] = biological target: Man(a1-2)Man(a1-6)[Man(a1-3)]Man(a1-6)[Man(a1-2)Man(a1-2)Man(a1-3)]Man
In short: as §1

[20] = biological target: Man(a1-2)Man(a1-6)[Man(a1-3)]Man(a1-6)[Man(a1-2)Man(a1-2)Man(a1-3)]Man(b1-4)GlcNAc(b1-4)GlcNAc
In short: as §1

Man(a1-3)[Man(a1-6)]Man = biological target: Man(a1-3)[Man(a1-6)]Man
In short: as §1

[21] = biological target: Man(a1-3)[Man(a1-6)]Man(a1-6)[Man(a1-2)Man(a1-3)]Man(b1-4)GlcNAc(b1-4)GlcNAc
In short: as §1

[22] = biological target: Neu5Ac(a2-3)Gal(b1-3)GlcNAc6S
In short: as §1

[23] = biological target: Neu5Ac(a2-3)Gal(b1-4)GlcNAc(b1-3)Gal(b1-4)GlcNAc
In short: as §1

[24] = biological target: Neu5Ac(a2-3)Gal(b1-4)[Fuc(a1-3)]GlcNAc
In short: as §1

Neu5Ac(a2-3)GalNAc = biological target: Neu5Ac(a2-3)GalNAc
In short: as §1

[25] = biological target: Neu5Ac(a2-3)[GalNAc(b1-4)]Gal(b1-4)Glc
In short: as §1

[26] = biological target: Neu5Ac(a2-6)Gal(b1-4)GlcNAc(b1-3)Gal(b1-3)GlcNAc
In short: as §1

[27] = biological target: Neu5Ac(a2-6)Gal(b1-4)GlcNAc(b1-3)Gal(b1-4)GlcNAc
In short: as §1

[28] = biological target: Neu5Ac(a2-6)Gal(b1-4)GlcNAc(b1-3)Gal(b1-4)[Fuc(a1-3)]GlcNAc(b1-3)Gal(b1-4)[Fuc(a1-3)]GlcNAc
In short: as §1

[29] = biological target: Neu5Ac(a2-8)Neu5Ac(a2-3)[Gal(b1-3)GalNAc(b1-4)]Gal(b1-4)Glc
In short: as §1

[30] = biological target: Neu5Ac(a2-8)Neu5Ac(a2-8)Neu5Ac(a2-3)[GalNAc(b1-4)]Gal(b1-4)Glc
In short: as §1

Neu5Gc(a2-6)GalNAc = biological target: Neu5Gc(a2-6)GalNAc
In short: as §1

[31] = biological target: Neu5Gc(b2-6)Gal(b1-4)GlcNAc
In short: as §1

B1: CVN (Nostoc ellipsosporum), P81180 (protein)
chain: LGKFSQTCYNSAIQGSVLTSTCERTNGGYNTSSIDLNSVIENVDGSLKWQPSNFIETCRNTQLAGSSELAAECKTRAQQFVSTKINLDDHIANIDGTLKYE
glycan array binding signal (z-score) [1]: 0.048 | glycan array binding signal (z-score) [2]: -0.107 | glycan array binding signal (z-score) [3]: 0.522 | glycan array binding signal (z-score) (Fuc(a1-3)GlcNAc): -0.306 | glycan array binding signal (z-score) [4]: -0.301 | glycan array binding signal (z-score) [5]: 5.21 | glycan array binding signal (z-score) [6]: -0.095 | glycan array binding signal (z-score) [7]: -0.306 | glycan array binding signal (z-score) (GalNAc(b1-3)GalNAc): -0.306 | glycan array binding signal (z-score) [8]: -0.203 | glycan array binding signal (z-score) [9]: 0.024 | glycan array binding signal (z-score) [10]: -0.3 | glycan array binding signal (z-score) (GlcNAc(b1-4)GlcNAc): -0.301 | glycan array binding signal (z-score) [11]: -0.306 | glycan array binding signal (z-score) [12]: -0.302 | glycan array binding signal (z-score) [13]: -0.222 | glycan array binding signal (z-score) (Kdn(a2-3)Gal(b1-4)Glc): -0.296 | glycan array binding signal (z-score) [14]: 5.16 | glycan array binding signal (z-score) [15]: 5.83 | glycan array binding signal (z-score) [16]: 7.15 | glycan array binding signal (z-score) [17]: 5.21 | glycan array binding signal (z-score) [18]: 5.58 | glycan array binding signal (z-score) [19]: 7.23 | glycan array binding signal (z-score) [20]: 6.39 | glycan array binding signal (z-score) (Man(a1-3)[Man(a1-6)]Man): -0.299 | glycan array binding signal (z-score) [21]: 4.22 | glycan array binding signal (z-score) [22]: -0.304 | glycan array binding signal (z-score) [23]: -0.3 | glycan array binding signal (z-score) [24]: -0.268 | glycan array binding signal (z-score) (Neu5Ac(a2-3)GalNAc): -0.303 | glycan array binding signal (z-score) [25]: -0.305 | glycan array binding signal (z-score) [26]: -0.302 | glycan array binding signal (z-score) [27]: -0.284 | glycan array binding signal (z-score) [28]: 0.537 | glycan array binding signal (z-score) [29]: -0.246 | glycan array binding signal (z-score) [30]: -0.237 | glycan array binding signal (z-score) (Neu5Gc(a2-6)GalNAc): -0.308 | glycan array binding signal (z-score) [31]: -0.306
